# Measurements: PubChem BioAssay (NCATS)
# Records with an inconclusive call do not appear. Active and inactive are the calls of the source. Unless noted, calls follow the shape of the dose curve; as a rule, active = well fitted curve in the direction sought with a large enough effect; inconclusive = small, poorly fitted or top-dose-only effect, or another doubt; inactive = no such curve, though single readings can be large; an effect the other way counts as inactive or inconclusive.
# Key:
# [1] = P-glycoprotein substrates identified in KB-3-1 adenocarcinoma cell line, qHTS therapeutic library screen (AID 1346986); also: nearly all actives have a fitted effect of over 60% in size;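 also: potency is read from the fitted curve at half-maximal effect; potency is for cytotoxicity meaning loss of cell viability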
# Procedure, shortened: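 In 1536-well format, 500 cells/well received pinned compound titrations and were incubated 72 h, 5% CO2. Viability was read by CellTiter-Glo; cytotoxic if AC50 < 10 uM and efficacy >50%.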
# [2] = P-glycoprotein substrates identified in KB-8-5-11 adenocarcinoma cell line, qHTS therapeutic library screen (AID 1346987); also: nearly all actives have a fitted effect of over 65% in size; also: potency is read from the fitted curve at half-maximal effect
# Procedure, shortened: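 Compounds are pinned in dose-response onto KB-8-5-11 cells (500 cells/well, colchicine-free medium) and left 72 h at 37 degree C. CellTiter-Glo luminescence then yields AC50 values.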
# [3] = Primary qHTS for inhibitors of nuclear receptor binding SET domain protein 2 (NSD2) in an isogenic RCH-ACV NSD2 p.E1099K mutant (9B) (AID 1645876); also: nearly all actives have a fitted effect of over 70% in size; also: potency is read from the fitted curve at half-maximal effect
# [4] = Primary qHTS for inhibitors of nuclear receptor binding SET domain protein 2 (NSD2) in an RCH-ACV wild type WT cells (2C) (AID 1645877); also: nearly all actives have a fitted effect of over 70% in size; also: potency is read from the fitted curve at half-maximal effect
# [5] = NCATS anti-infectives library activity on HEK293 viability as a counter-qHTS vs the C. elegans viability qHTS (AID 1745854); also: % is scaled to controls: 0 for no effect and ±100 for the full control effect
# Procedure, shortened: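 Cytotoxicity counter-screen to a worm viability qHTS: CellTiter-Glo luminescence read 10 min after reagent addition. Compounds (final up to 41.7 uM, a 1:5 dilution series) incubated 24 hr at 37C with 1,500 HEK293 cells per well; digitonin control.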
# [6] = target: Catechol O-methyltransferase (Homo sapiens) (UniProt P21964); assay: Confirmatory Screen for Target Class Profiling of Small Molecule Inhibitors of Methyltransferases (AID 1745852; calls by dose curve; also: potency is read from the fitted curve at half-maximal effect; as to activity change, negative = inhibition: % is scaled to controls: 0 for no effect and ±100 for the full control effect); conditions: MTase-Glo luminescence, SAH detection, recombinant enzyme; measured here: COMT max response; stronger effect = lower value
# [7] = target: Guanidinoacetate N-methyltransferase (Homo sapiens) (UniProt Q14353); assay: as above; conditions: activity change, negative = inhibition: at 57.3 µM (top of the series) unless noted
# [8] = target: Nicotinamide N-methyltransferase (Homo sapiens) (UniProt P40261); assay: as above; conditions: MTase-Glo luminescence, SAH detection, recombinant enzyme; measured here: NNMT max response; stronger effect = lower value
# [9] = target: Phenylethanolamine N-methyltransferase (Homo sapiens) (UniProt P11086); assay: as above; conditions: MTase-Glo luminescence, SAH detection, recombinant enzyme; measured here: PNMT max response; stronger effect = lower value
# [10] = target: Glutathione peroxidase 1 (Homo sapiens) (UniProt P07203); assay: Primary qHTS Assay for Inhibitors of Recombinant Selenoprotein Glutathione Peroxidase 1 (GPX1) (AID 1845191); also: nearly all actives have a fitted effect of over 65% in size; also: potency is read from the fitted curve at half-maximal effect; as to activity, negative = inhibition: % is scaled to controls: 0 for no effect and ±100 for the full control effect
# Procedure, shortened: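 GR-coupled readout: NADPH consumption tracked by fluorescence, ex 340/em 450 nm, at t=0 and after 15 min at RT. Final mix 10 nM GPX1, 1 mM GSH, 0.5 mM CHP, 0.5 mM NADPH, 100 nM GR, 0.01% BSA, following 30 min enzyme–compound preincubation.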
# Phenylethanolamine N-methyltransferase (Homo sapiens), sequence (P11086 whole entry, looked up): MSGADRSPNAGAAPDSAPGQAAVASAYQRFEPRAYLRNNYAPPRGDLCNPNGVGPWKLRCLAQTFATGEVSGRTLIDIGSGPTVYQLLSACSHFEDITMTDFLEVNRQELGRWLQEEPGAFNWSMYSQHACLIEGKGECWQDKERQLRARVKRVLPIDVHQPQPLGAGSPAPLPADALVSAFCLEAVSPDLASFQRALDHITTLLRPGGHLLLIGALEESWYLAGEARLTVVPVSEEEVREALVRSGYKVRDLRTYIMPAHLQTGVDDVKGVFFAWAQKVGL
# Catechol O-methyltransferase (Homo sapiens), sequence (P21964 whole entry, looked up): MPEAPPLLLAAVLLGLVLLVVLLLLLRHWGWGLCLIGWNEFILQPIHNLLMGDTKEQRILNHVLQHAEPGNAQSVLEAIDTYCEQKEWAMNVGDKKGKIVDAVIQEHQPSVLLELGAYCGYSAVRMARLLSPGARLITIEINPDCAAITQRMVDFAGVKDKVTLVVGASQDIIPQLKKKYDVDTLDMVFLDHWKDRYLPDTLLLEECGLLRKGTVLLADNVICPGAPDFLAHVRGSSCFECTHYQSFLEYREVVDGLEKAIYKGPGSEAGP
# Nicotinamide N-methyltransferase (Homo sapiens), sequence (P40261 whole entry, looked up): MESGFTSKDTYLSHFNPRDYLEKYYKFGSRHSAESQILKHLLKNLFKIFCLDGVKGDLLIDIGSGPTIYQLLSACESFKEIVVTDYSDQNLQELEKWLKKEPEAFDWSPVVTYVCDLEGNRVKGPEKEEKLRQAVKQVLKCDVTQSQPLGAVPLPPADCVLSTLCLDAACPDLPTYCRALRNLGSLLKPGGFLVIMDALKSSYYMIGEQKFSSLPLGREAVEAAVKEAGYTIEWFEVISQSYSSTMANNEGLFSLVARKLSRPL
# Glutathione peroxidase 1 (Homo sapiens), sequence (P07203 whole entry, looked up): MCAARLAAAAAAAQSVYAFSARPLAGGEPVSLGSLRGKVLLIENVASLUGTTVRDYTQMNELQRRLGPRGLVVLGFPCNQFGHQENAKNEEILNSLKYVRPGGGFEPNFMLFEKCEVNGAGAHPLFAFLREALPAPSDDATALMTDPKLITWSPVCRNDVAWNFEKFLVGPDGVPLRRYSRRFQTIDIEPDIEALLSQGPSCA
structure (smiles),measurement,setting,value
OC[C@H]1O[C@@H](O[C@@H]2OC=C[C@H]3[C@H](O)[C@@H]4O[C@]4(CO)[C@@H]23)[C@H](O)[C@@H](O)[C@@H]1O,Potency,[1],inactive
same,Potency,[2],inactive
same,Potency,[3],inactive
same,Potency,[4],inactive
same,outcome,[5],inactive
CN(C)CCNC(=O)c1cccn2c(=O)c3cc4ccccc4cc3nc12,Potency,[1],1190 nM (active)
same,Potency,[2],1190 nM (active)
same,Potency,[3],668 nM (active)
same,Potency,[4],668 nM (active)
same,activity,[6],3%
same,"activity change, negative = inhibition",[7],0.968% [at 12.7 µM]
same,activity,[8],3.48%
same,activity,[9],3.82%
same,"activity, negative = inhibition",[10],2.53% [at 9.52 µM] (inactive)
COc1ccc2cc1Oc1ccc(cc1)CC1c3cc(c(OC)cc3CCN1C)Oc1c(OC)c(OC)c(OC)c3c1C(C2)N(C)CC3 (stereo unspecified),Potency,[1],inactive
same,Potency,[2],inactive
same,Potency,[3],inactive
same,Potency,[4],inactive
same,Potency,[10],inactive
Cc1cc(C)c(/C=C2\C(=O)Nc3ccc(Cl)cc32)[nH]1,Potency,[1],inactive
same,Potency,[2],inactive
same,Potency,[3],inactive
same,Potency,[4],inactive
same,Potency,[10],inactive
Oc1cccc(Nc2ccnc3cc(-c4cccc(CN5CCOCC5)c4)sc23)c1,Potency,[1],7310 nM (active)
same,Potency,[2],8200 nM (active)
same,Potency,[3],1640 nM (active)
same,Potency,[4],1460 nM (active)
same,Potency,[10],inactive
CCCCCCCCCCCCCC#CC(=O)[C@@H]1COC(C)(C)N1C(=O)OC(C)(C)C,Potency,[1],inactive
same,Potency,[2],inactive
same,Potency,[3],13000 nM (active)
same,Potency,[4],16400 nM (active)
same,Potency,[10],inactive
Nc1nc(N)c2nc(-c3cccc(O)c3)cnc2n1,Potency,[1],5800 nM (active)
same,Potency,[2],7310 nM (active)
same,Potency,[3],1640 nM (active)
same,Potency,[4],1460 nM (active)
same,Potency,[10],inactive
O=C(Nc1cccc(Nc2cc(Nc3cccc(C(F)(F)F)c3)ncn2)c1)C1CC1,Potency,[1],920 nM (active)
same,Potency,[2],920 nM (active)
same,Potency,[3],731 nM (active)
same,Potency,[4],920 nM (active)
same,activity,[6],-58%
same,Potency,[7],21500 nM (active)
same,activity,[8],-68.1%
same,activity,[9],-61.4%
same,Potency,[10],inactive
CSc1cc2c(s1)c1cnn(Cc3ccccc3F)c(=O)c1n2C,Potency,[1],inactive
same,Potency,[2],inactive
same,Potency,[3],inactive
same,Potency,[4],inactive
O=S(=O)(/N=C/c1c(O)ccc2ccccc12)c1cccs1,Potency,[1],inactive
same,Potency,[2],inactive
same,Potency,[3],inactive
same,Potency,[4],inactive
same,Potency,[10],inactive
COC(=O)C#Cc1ccc([N+](=O)[O-])cc1,Potency,[1],13000 nM (active)
same,Potency,[2],18400 nM (active)
same,Potency,[3],4610 nM (active)
same,Potency,[4],4110 nM (active)
same,Potency,[10],inactive
O=C(Nc1cccc(Nc2nccc(Nc3cccc(C(F)(F)F)c3)n2)c1)C1CC1,Potency,[1],5800 nM (active)
same,Potency,[2],5800 nM (active)
same,Potency,[3],3660 nM (active)
same,Potency,[4],2590 nM (active)
same,Potency,[10],inactive
Cc1ccc(OCCSc2ncccn2)c(Br)c1,Potency,[1],inactive
same,Potency,[2],inactive
same,Potency,[3],inactive
same,Potency,[4],inactive
same,Potency,[10],inactive
C[C@@H](Oc1cc(-n2cnc3ccc(OC4CCN(C)CC4)cc32)sc1C(N)=O)c1ccccc1Cl,Potency,[1],18.4 nM (active)
same,Potency,[2],461 nM (active)
same,Potency,[3],41.1 nM (active)
same,Potency,[4],58 nM (active)
same,activity,[6],-96.8%
same,Potency,[7],8570 nM (active)
same,activity,[8],-85.5%
same,activity,[9],-96.2%
same,Potency,[10],inactive
CN(C)CCCNc1c2ccccc2nc2c1[nH]c1ccccc12,Potency,[1],1840 nM (active)
same,Potency,[2],2310 nM (active)
same,Potency,[3],1840 nM (active)
same,Potency,[4],2060 nM (active)
same,Potency,[10],22700 nM (active)
CS(=O)(=O)c1ccc([C@@H](C[C@H]2CCC(=O)C2)C(=O)Nc2cnccn2)cc1Cl,Potency,[1],inactive
same,Potency,[2],inactive
same,Potency,[3],inactive
same,Potency,[4],inactive
same,Potency,[10],inactive
CC(C)C(=O)OC[C@H]1O[C@@H](n2ccc(N)nc2=O)[C@](C)(F)[C@@H]1OC(=O)C(C)C,Potency,[1],inactive
same,Potency,[2],inactive
same,Potency,[3],inactive
same,Potency,[4],inactive
same,outcome,[5],inactive
CCN(CC)CCNc1ccc2ncn3c4ccc(O)cc4c(=O)c1c23,Potency,[1],1300 nM (active)
same,Potency,[2],1300 nM (active)
same,Potency,[3],65.1 nM (active)
same,Potency,[4],58 nM (active)
same,Potency,[10],inactive
N#Cc1c2nc3ccccc3nc2n2ccc(NC(=O)c3cccs3)cc12,Potency,[1],23100 nM (active)
same,Potency,[2],20600 nM (active)
same,Potency,[3],1160 nM (active)
same,Potency,[4],1160 nM (active)
CN(C)CC(=O)N1CCC[C@@H](n2nc(-c3ccc(Oc4ccccc4)cc3)c3c(N)ncnc32)C1,Potency,[1],20600 nM (active)
same,Potency,[2],20600 nM (active)
same,Potency,[3],1640 nM (active)
same,Potency,[4],1640 nM (active)
same,Potency,[10],inactive
Oc1cc(CNC(=S)/C=C/c2cc(O)c(O)c(Br)c2)cc(O)c1O,Potency,[1],7310 nM (active)
same,Potency,[2],7310 nM (active)
same,Potency,[3],1160 nM (active)
same,Potency,[4],1030 nM (active)
same,activity,[6],-46.2%
same,"activity change, negative = inhibition",[7],-4.79%
same,activity,[8],-0.986%
same,activity,[9],-0.984%
same,Potency,[10],8060 nM (active)
O=C1c2ccccc2-c2nc3nnnn3nc21 (tested in a mixture with another compound),Potency,[1],920 nM (active)
same,Potency,[2],920 nM (active)
same,Potency,[3],82 nM (active)
same,Potency,[4],184 nM (active)
same,activity,[6],-95.2%
same,Potency,[7],482 nM (active)
same,activity,[8],-67.5%
same,activity,[9],-24.7%
same,Potency,[10],16100 nM (active)
OCC(O)CCO/N=C1/C(c2c(O)[nH]c3ccccc23)=Nc2ccccc21 (stereo unspecified),Potency,[1],14600 nM (active)
same,Potency,[2],16400 nM (active)
same,Potency,[3],2590 nM (active)
same,Potency,[4],2590 nM (active)
C[C@]1(C(=O)Nc2ccc(F)nc2)CCCN1c1nc(Nc2cc(C3CC3)[nH]n2)c2cccn2n1,Potency,[1],2060 nM (active)
same,Potency,[2],2910 nM (active)
same,Potency,[3],1840 nM (active)
same,Potency,[4],920 nM (active)
